Screening data (PubChem BioAssay)
ALOX12 inh – ALOX12 (human) lipoxygenase inhibition. P18054. purified 12hLO, xylenol orange hydroperoxide absorbance. Potency, µM (top dose mostly 108 µM), most hits filed as inhibitors. 1.1% of 580,000 active. AID 1671190
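Hydroperoxide product was detected by ferrous iron/xylenol orange as the 573 to 405 nm absorbance ratio. Arachidonic acid at 40 uM (final) was turned over for 30 min at room temperature by 150 nM human 12hLO, pH 7.0 Hepes buffer, after 15 min compound preincubation.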
Glioma ERSR ind – ER stress response induction in glioma. AID 602332. Potency, µM, most hits filed as activators. U87-MG GRP78 promoter luciferase reporter, 16 h. 0.02% of 420,000 active; note: series mostly up to about 76 µM; nearly all actives have a fitted effect of over 35% in size
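ERSR induction read as luciferase luminescence (Bright-Glo, 10 min at room temperature) in stably transfected human U87-MG glioma cells exposed to compounds for 16 h, using GRP78 as sensor.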
IDH1 R132H inh – inhibitors of human mutant IDH1 R132H. O75874. IDH1-R132H enzyme, NADPH consumption, diaphorase/resazurin fluorescence. Potency, µM (highest dose often 76.6 µM), hits mostly inhibitors. 0.093% of 390,000 active. AID 602179; note: nearly all actives have a fitted effect of over 65% in size
Target sequence (O75874 whole entry R132H, stated change not applied): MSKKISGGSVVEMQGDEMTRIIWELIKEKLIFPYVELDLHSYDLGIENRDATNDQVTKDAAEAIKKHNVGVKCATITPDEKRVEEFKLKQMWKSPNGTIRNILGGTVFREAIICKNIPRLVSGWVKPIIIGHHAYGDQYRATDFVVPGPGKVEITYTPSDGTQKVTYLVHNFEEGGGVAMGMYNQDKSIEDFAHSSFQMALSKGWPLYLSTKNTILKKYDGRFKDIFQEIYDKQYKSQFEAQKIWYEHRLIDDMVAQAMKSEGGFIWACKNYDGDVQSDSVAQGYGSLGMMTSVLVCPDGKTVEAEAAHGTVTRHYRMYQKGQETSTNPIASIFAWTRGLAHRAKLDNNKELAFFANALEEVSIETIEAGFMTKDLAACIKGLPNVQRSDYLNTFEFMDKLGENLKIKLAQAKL
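IDH1-R132H (0.5 ug/mL dispensed) in pH 7.5 Tris buffer was preincubated 30 min with compound, then given a substrate mix of 0.016 mM NADPH and 2 mM alpha-KG for 80 min at room temperature; remaining NADPH was read by diaphorase/resazurin fluorescence.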
Anesthetic bind – binds horse apoferritin like a general anesthetic; P02791; apoferritin/1-aminoanthracene competitive binding, fluorescence; Potency, µM (doses to about 77.5 µM), most hits filed as inhibitors; 0.074% of 350,000 active; AID 485281; note: nearly all actives have a fitted effect of over 20% in size
Target sequence (P02791 2-175 limits assumed): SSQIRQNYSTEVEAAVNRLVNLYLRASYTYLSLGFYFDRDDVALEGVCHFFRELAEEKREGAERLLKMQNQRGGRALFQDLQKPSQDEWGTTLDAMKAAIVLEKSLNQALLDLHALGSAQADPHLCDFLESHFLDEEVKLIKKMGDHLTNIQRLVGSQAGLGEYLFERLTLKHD
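Steps: apoferritin (10 uM) was premixed with half-saturated 1-AMA in PBS, compounds were pin-transferred, plates stood 10 min at room temperature, fluorescence was read at 380/535 nm, and curves were fitted with a Hill equation.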
TrxR1 substrate – rat thioredoxin reductase 1 substrate activity. O89049. purified TrxR1 substrate turnover, NADPH consumption readout. Potency, µM (highest dose often 114 µM). 0.01% of 390,000 active; note: nearly all actives have a fitted effect of over 50% in size
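Rat TrxR1, dispensed at 90 nM, was prereduced with 400 uM NADPH (final) for 5 min at ~22 deg C, then incubated with compound 15 min before 400 uM selenite. A first-read NADPH fluorescence drop versus no-compound background flagged substrates.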
TrxR1 inh-1 – blocks rat thioredoxin reductase 1 | O89049 | recombinant rTrxR1, NADPH fluorescence consumption, selenite substrate | Potency, µM (series often up to 114 µM), actives largely listed as inhibitors | 1% of 390,000 active | AID 588453; note: nearly all actives have a fitted effect of over 65% in size
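Rat TrxR1 (90 nM in the dispensed reagent) was pre-reduced with 400 uM NADPH for 5 min at room temperature, then incubated with compound for 15 min. After 400 uM selenite was added, NADPH fluorescence (Ex 340/Em 450 nm) was followed for 8 min.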
TRb SRC2 Alpha – disrupts human TRb binding to SRC2 peptide in AlphaScreen | shares compounds with TrxR1 inh-1 | AlphaScreen TRb LBD-SRC2 peptide binding, luminescence | Potency, µM | 50% of 30 active | AID 2444; calls by dose curve
HepG2 tox – counter-screen for TRb-SRC2 inhibitors: HepG2 cytotoxicity | shares compounds with TrxR1 inh-1 | AID 2447 | 50% of 40 active | Potency, µM | HepG2 viability, ATP luminescence (CellTiter-Glo), 72 h; calls by dose curve
AR-SRC2 inh – disrupts human androgen receptor binding to SRC2 peptide; shares compounds with TrxR1 inh-1; AR-LBD Tx-SRC2-3 fluorescence polarization, 3 h; calls only; 25 tested, under 10 active; AID 2448; call rule not given here
PPARg DRIP2 FP – disrupts human PPARgamma binding to DRIP-2 peptide; 25 tested, under 10 active; shares compounds with TrxR1 inh-1; Potency, µM; PPARg LBD / Texas Red DRIP-2 peptide, fluorescence polarization, 3 h; calls by dose curve
VDR-SRC2 FP sel – disrupts human vitamin D receptor binding to SRC2 peptide; shares compounds with TrxR1 inh-1; VDR LBD/SRC2-3 peptide, fluorescence polarization, 3 h; Potency, µM; 25 tested, under 10 active; calls by dose curve
TRb SRC2 FluoFP – disrupts human TRb binding to fluorescein-SRC2 peptide | shares compounds with TrxR1 inh-1 | TRb LBD / fluorescein-SRC2 peptide, fluorescence polarization | Potency, µM | 20 tested, under 10 active; call rule not given here
GR counterassay – counter-screen for TrxR1 inhibitors: human glutathione reductase inhibition; shares compounds with TrxR1 inh-1; purified GR, DTNB reduction absorbance 405 nm kinetic; activity change, negative = inhibition, % at 57.1 µM; 55 tested, under 10 active
TrxR1 inh-2 – blocks rat thioredoxin reductase 1 in hit validation; Potency, µM, hits mostly inhibitors; 50% of 55 active; recombinant TrxR1, NADPH fluorescence consumption, selenite substrate; AID 652023; shares compounds with TrxR1 inh-1
TrxR1 insulin – inhibits TrxR1-driven insulin reduction; TrxR1 Trx-coupled insulin reduction, NADPH absorbance 340 nm; shares compounds with TrxR1 inh-1; AID 652037; 20% of 55 active; Potency, µM;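 active = compounds with a measured potency under 100 micromolar; inconclusive = filed, but no rule given; inactive = potency at or above that, or unmeasurable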
TrxR1 inh-3 – rat thioredoxin reductase 1 inhibition, DTNB assay | shares compounds with TrxR1 inh-1 | purified TrxR1, DTNB reduction, A412 | Potency, µM | 90% of 55 active | AID 652256;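 active = a half-inhibiting concentration could be measured and was below 100 µM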
Large screens that a line does not name were inactive (follow-up assays come after a bar, where shown). This is a sample that favours compounds with a hit; in the whole collection about 1.7% have one here. Unless noted, calls come from the whole dose curve; as a rule, active = well fitted curve in the direction sought with a large enough effect; inconclusive = small, poorly fitted or top-dose-only effect, or another doubt; inactive = no such curve, though single readings can be large; an effect the other way counts as inactive or inconclusive.

O=C(c1ccc(-c2ccc([N+](=O)[O-])cc2)o1)N1CCCCCCC1	ALOX12 inh inconclusive, TrxR1 inh-1 5.01µM (no result: Anesthetic bind) | GR counterassay inactive | TrxR1 inh-2 4.74 | TrxR1 insulin inactive | TrxR1 inh-3 1.05µM
COc1ccc2c(c1)nc1n2[C@@H](CNC(=O)c2ccc(Cl)cc2)COC1	none (no result: Glioma ERSR ind, IDH1 R132H inh, Anesthetic bind, TrxR1 substrate, TrxR1 inh-1)
O=C(c1ccc(-c2ccc([N+](=O)[O-])cc2)o1)N1CCCC(C(F)(F)F)C1 (centres undefined)	ALOX12 inh inconclusive, TrxR1 inh-1 inconclusive (no result: Anesthetic bind)
CCOc1ccc2c(n1)CCN(C(=O)COc1cccc(C)c1)C2	none (no result: Glioma ERSR ind, IDH1 R132H inh, Anesthetic bind, TrxR1 substrate, TrxR1 inh-1)
O=C(NC(=S)Nc1ccc(N2CCOCC2)cc1)c1cccc(Cl)c1	ALOX12 inh inconclusive, TrxR1 inh-1 10µM | GR counterassay inactive | TrxR1 inh-2 5.32 | TrxR1 insulin inactive | TrxR1 inh-3 2.56µM
O=C1N/C(=C/c2ccc(N3CCOCC3)o2)C(=O)N1c1ccccc1	TrxR1 inh-1 7.08µM | GR counterassay inactive | TrxR1 inh-2 2.12 | TrxR1 insulin inactive | TrxR1 inh-3 2.11µM
CC1CCN(C(=O)COC(=O)c2ccc(S(C)(=O)=O)c([N+](=O)[O-])c2)CC1	none (no result: ALOX12 inh, Glioma ERSR ind, IDH1 R132H inh, Anesthetic bind, TrxR1 substrate, TrxR1 inh-1) | HepG2 tox 20µM
CC1CCN(C(=O)C(C)OC(=O)c2ccc(S(C)(=O)=O)c([N+](=O)[O-])c2)CC1 (centres undefined)	TrxR1 inh-1 11.2µM (no result: ALOX12 inh, IDH1 R132H inh, Anesthetic bind) | TRb SRC2 Alpha 7.3µM | HepG2 tox inactive | AR-SRC2 inh inactive | PPARg DRIP2 FP inactive | VDR-SRC2 FP sel inactive | TRb SRC2 FluoFP 3.6µM
CCCCOC(OCCCC)[C@H](O)CSc1ccc2ccccc2c1	none (no result: ALOX12 inh, IDH1 R132H inh, TrxR1 substrate, TrxR1 inh-1)
O=C1NC(c2ccc(Cl)c([N+](=O)[O-])c2)Nc2ccccc21 (centres undefined)	ALOX12 inh inconclusive
Cc1ccc(C2C(C(=O)c3cc4ccccc4o3)=C(O)C(=O)N2CCN2CCOCC2)cc1 (centres undefined)	ALOX12 inh inconclusive, TrxR1 inh-1 44.7µM | GR counterassay inconclusive | TrxR1 inh-2 inconclusive | TrxR1 insulin inactive | TrxR1 inh-3 0.333µM
O=C(C1CCCN(Cc2ccccc2F)C1)N1CCc2ccccc2C1 (centres undefined)	none
COc1ccc(NC(=O)CN2C(=O)NC3(CCCCC3)C2=O)cc1	none (no result: Glioma ERSR ind, IDH1 R132H inh, Anesthetic bind, TrxR1 substrate, TrxR1 inh-1)
